A selection: hits, their analogues and other compounds. The true share with any hit is near 21%.
Cycloheximide cs – counter-screen hit for Shiga toxin inhibitors, cycloheximide. cell reporter, cycloheximide protein synthesis inhibition counterscreen. max response, %. hit rate 12% among 300,000. AID 2314; in the data active means max response mostly above about 13%, no sharp cut-off; inactive means mostly below about 14%; further: read at 38.3 µM for the half of the compounds with a filed dose; 0% is about no effect
Pf growth 96h – P. falciparum growth inhibition at 96 hours; Potency, µM (series often up to 28.7 µM), for inactives: at the top dose activity change, negative = inhibition, hits mostly inhibitors; P. falciparum luciferase reporter growth, 96 h; AID 504834; hit rate 6.9% among 320,000; further: potency means the concentration at half of the fitted maximal effect; on the % scale 0 is the no-effect control and ±100 the full control effect
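P. falciparum expressing integrated firefly luciferase, in erythrocytes at 2% hematocrit, 0.05% parasitemia, incubated with compounds 96 h at 37 C, 5% CO2. Growth inhibition read as loss of luminescence; two-generation exposure targets delayed-death apicoplast inhibitors.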
NS1 function inh – inhibitors of influenza NS1 protein function. hit rate 0.4% among 270,000. AID 2326. Potency, µM (highest dose often 46.1 µM), inactives show at the highest dose activity, positive = more growth; calls by dose curve; further: potency means the concentration at half of the fitted maximal effect; actives are rising curves; nearly all actives have a fitted effect of over 50% in size
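A cell-based growth assay was used: compounds that relieve NS1-induced slow growth of budding yeast raise OD600. Assay medium was yeast nitrogen base with ammonium sulphate and -URA supplement, pH 6.0, with 2% galactose.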
Shiga inhibitor – Shiga toxin inhibition; Vero cells, Shiga toxin protein synthesis inhibition reporter; inhibition, % at 38.7 µM; hit rate 9.2% among 290,000; AID 2315; in the data active means inhibition mostly above about 28%, no sharp cut-off; inactive means mostly below about 43%; further: 0% is about no effect
Pf growth 48h – P. falciparum growth inhibition at 48 hours (one generation) | P. falciparum luciferase growth in erythrocytes, 48 h | Potency, µM (top dose mostly 28.7 µM), for the others: at the highest dose activity change, negative = inhibition, usual class: inhibitors | hit rate 5.9% among 310,000; further: potency means the concentration at half of the fitted maximal effect; on the % scale 0 is the no-effect control and ±100 the full control effect
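Parasite viability was followed by luminescence of a genomically integrated firefly luciferase. Cultures held 0.1% parasitemia at 2% hematocrit (final), incubated under 5% CO2 at 37 C.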
* hit, by the source's call. Unless noted, the call rests on the fitted dose curve; in most records, active means well fitted inhibition curve with a large enough effect; inconclusive means small, poorly fitted or top-dose-only effect, or another doubt; inactive means no such curve, though single readings can be large or run the other way.

Results for O=C(c1noc2c1CCc1ccccc1-2)N1CCc2ccccc2C1 ?
Cycloheximide cs: 28*; Pf growth 96h: 8%; NS1 function inh: -20%; Shiga inhibitor: 60*; Pf growth 48h: 7%

How did COC(=O)c1sc(N)c(C(=O)OC)c1COC(=O)CNS(=O)(=O)c1ccc(C)c(C)c1 do in these assays?
Cycloheximide cs: 1; Pf growth 96h: inconclusive; NS1 function inh: -18%; Shiga inhibitor: -1; Pf growth 48h: inconclusive

What do the screens show for `COc1cc(/C=N/Nc2nc(-c3ccc(S(=O)(=O)N(C)C)cc3)cs2)ccc1O`?
Cycloheximide cs: 13*; Pf growth 96h: 8.3µM*; NS1 function inh: inconclusive; Shiga inhibitor: 50*; Pf growth 48h: 2.1µM*

Results for CC(=O)c1cccc(S(=O)(=O)N2CCCC(c3nc4c(nnn4Cc4ccc(C)cc4)c(=O)[nH]3)C2)c1 (stereo unspecified) ?
Cycloheximide cs: -1; Pf growth 96h: 28%; NS1 function inh: 12%; Shiga inhibitor: -14; Pf growth 48h: inconclusive

How did COc1ccccc1CC(=O)N1CCN(S(=O)(=O)c2ccccc2)CC1 do in these assays?
Cycloheximide cs: -2; Pf growth 96h: 82%; NS1 function inh: 5%; Shiga inhibitor: -5; Pf growth 48h: -7%

Results for COc1ccc(Cl)cc1NC(=O)CNc1ccc(F)cc1C ?
Cycloheximide cs: 1; Pf growth 96h: inconclusive; NS1 function inh: -8%; Shiga inhibitor: -12; Pf growth 48h: inconclusive

How did C/C(=N/N=C/c1ccc(N(C)C)cc1)c1ccccc1 do in these assays?
Cycloheximide cs: 47*; Pf growth 96h: inconclusive; NS1 function inh: -25%; Shiga inhibitor: 168*; Pf growth 48h: 250%

Results for CC(C)(C)c1ccc(C(=O)NCC(=O)OCC(=O)Nc2ccc3c(c2)OCCO3)cc1 ?
Cycloheximide cs: 12*; Pf growth 96h: 52%; NS1 function inh: -12%; Shiga inhibitor: 16; Pf growth 48h: 32%

How did Cc1nc2ccccn2c1-c1ccnn1S(=O)(=O)c1ccc(F)cc1 do in these assays?
Cycloheximide cs: 10; Pf growth 96h: inconclusive; NS1 function inh: -3%; Shiga inhibitor: -6; Pf growth 48h: inconclusive

What do the screens show for `CCOc1cc(CNc2ccc(O)cc2)ccc1OCc1ccc(Cl)cc1Cl`?
Cycloheximide cs: 26*; Pf growth 96h: inconclusive; NS1 function inh: -11%; Shiga inhibitor: 51*; Pf growth 48h: inconclusive

What do the screens show for `COc1ccc(Nc2nc(Cl)nc(N3CCN(c4ccc(OC)cc4)CC3)n2)cc1`?
Cycloheximide cs: 1; Pf growth 96h: 12µM*; NS1 function inh: 1%; Shiga inhibitor: 8; Pf growth 48h: inconclusive

Results for CCOc1ccc2nc(NC(=O)COc3ccc(N(C)S(=O)(=O)c4ccc(C)cc4)cc3)sc2c1 ?
Cycloheximide cs: 3; Pf growth 96h: inconclusive; NS1 function inh: 1%; Shiga inhibitor: -2; Pf growth 48h: 2.3µM*

What do the screens show for `O=C(O)C1CCC(Cn2c(SCc3cc(=O)n4ccccc4n3)nc3ccsc3c2=O)CC1` (stereo unspecified)?
Cycloheximide cs: -4; Pf growth 96h: inconclusive; Shiga inhibitor: -4; Pf growth 48h: inconclusive

What do the screens show for `Cc1cc(NC(=O)CSc2nc3ccccc3cc2C#N)no1`?
Cycloheximide cs: 17; Pf growth 96h: 12%; NS1 function inh: -13%; Shiga inhibitor: 39*; Pf growth 48h: 21%

Results for CCOC(=O)c1c(C)c(C(=O)Nc2ccc(F)cc2)c(C)n1C ?
Cycloheximide cs: 6; Pf growth 96h: inconclusive; Shiga inhibitor: 19; Pf growth 48h: -2%

Bioassay records deposited in PubChem by National Center for Advancing Translational Sciences (NCATS).
